Laboratory results: the supplement of paper PMC12067926

Assays:
Test in all cases: relative growth (AUC of 72 h growth curve relative to DMSO control, dAUC) (ratio); higher = more growth (less inhibition), active = hit call of the paper
Settings in all cases: 20 µM;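 active = growth AUC significantly below the DMSO wells by Dunnett test; inactive = the rest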
[1] = compound: C=CCOC(Cn1ccnc1)c1ccc(Cl)cc1Cl
Summary of the method: (§1)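 Relative growth (dAUC) is the spline-integrated area under the growth curve divided by the mean of the DMSO-only control wells. Cultures were isolates from Icelandic stream sediments and Silwood Park soil, plus whole sediment communities, grown to carrying capacity in Luria–Bertani medium and diluted 1:100 into 96-well plates containing each chemical at 20 µM (1% DMSO). A600 was read hourly for 72 h on a plate reader, with brief shaking before each read, and values were averaged over three biological replicates.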

[2] = compound: CC(=O)CC(c1ccccc1)c1c(O)c2ccccc2oc1=O
Summary of the method: as §1

[3] = compound: CC1COc2ccccc2N1C(=O)C(Cl)Cl
Summary of the method: as §1

[4] = compound: CCCCC(CC)CN1C(=O)[C@@H]2[C@H](C1=O)[C@@H]1C=C[C@H]2C1 (mixture of isomers)
Summary of the method: as §1

[5] = compound: CCCCCCCCc1c(CC)nc2ncnn2c1N
Summary of the method: as §1

[6] = compound: CCCCOCCOCCOCc1cc2c(cc1CCC)OCO2
Summary of the method: as §1

[7] = compound: CCCOC(=O)NCCCN(C)C
Summary of the method: as §1

[8] = compound: COC(=O)c1csc(C)c1S(=O)(=O)NC(=O)n1nc(OC)n(C)c1=O
Summary of the method: as §1

[9] = compound: Cc1ccc(C(C)NC(=O)[C@@H](NC(=O)OC(C)C)C(C)C)cc1
Summary of the method: as §1

[10] = compound: Cc1nn(C)c(Oc2ccccc2)c1/C=N/OCc1ccc(C(=O)OC(C)(C)C)cc1
Summary of the method: as §1

[11] = compound: Cn1cc(C(=O)Nc2ccc(F)cc2-c2ccc(Cl)c(Cl)c2)c(C(F)F)n1
Summary of the method: as §1

[12] = compound: Cn1cc(C(=O)Nc2ccccc2-c2cc(F)c(F)c(F)c2)c(C(F)F)n1
Summary of the method: as §1

[13] = compound: O=C(NCc1ncc(C(F)(F)F)cc1Cl)c1c(Cl)cccc1Cl
Summary of the method: as §1

[14] = compound: Oc1c(Cl)cc(Cl)c(Cl)c1Cc1c(O)c(Cl)cc(Cl)c1Cl
Summary of the method: as §1

[15] = compound: S=C([S-])NCCNC(=S)[S-].S=C([S-])NCCNC(=S)[S-].[Mn+2].[Zn+2]
Summary of the method: as §1

[16] = compound: c1ccc2[nH]c(-c3cscn3)nc2c1
Summary of the method: as §1

Measured: relative growth

Pseudomonas 4 (Pseudomonas peli)
inactive: [1] 0.952 | [2] 0.978 | [3] 0.938 | [4] 0.959 | [5] 0.99 | [6] 0.961 | [7] 0.995 | [8] 1.03 | [9] 0.968 | [10] 1.01 | [11] 0.979 | [12] 0.992 | [13] 0.981 | [15] 0.927 | [16] 0.928
active: [14] 0.00176

Flavobacterium 1 (Flavobacterium glaciei)
inactive: [2] 1.03 | [3] 1.04 | [4] 1.05 | [5] 0.922 | [6] 0.986 | [7] 1.02 | [8] 0.979 | [9] 0.922 | [10] 0.849 | [11] 0.793 | [12] 1.05 | [13] 0.965 | [15] 0.895 | [16] 0.915
active: [1] 0.25 | [14] 0.0158

Pseudomonas 6 (Pseudomonas sp.)
inactive: [1] 0.901 | [2] 1.13 | [3] 1.09 | [4] 1.1 | [5] 0.937 | [6] 1.14 | [7] 0.948 | [8] 1.09 | [9] 1.12 | [10] 1.09 | [11] 0.974 | [12] 1.04 | [13] 1.05 | [15] 0.926 | [16] 0.884
active: [14] 0.0758

Argrobacterium 1 (Agrobacterium sp.)
active: [14] 0.705
inactive: [1] 1.11 | [2] 0.978 | [3] 1.03 | [4] 1.13 | [5] 1.04 | [6] 0.946 | [7] 0.985 | [8] 1.01 | [9] 1.01 | [10] 1.17 | [11] 0.953 | [12] 0.918 | [13] 1.02 | [15] 1.14 | [16] 0.852

Pseudomonas 3 (Pseudomonas mandelii)
inactive: [1] 1.01 | [2] 1.06 | [3] 1.07 | [4] 1.05 | [5] 0.984 | [6] 1.04 | [7] 1.04 | [8] 1.04 | [9] 1.08 | [10] 1.09 | [11] 1.03 | [12] 1 | [13] 0.984 | [15] 0.907 | [16] 0.96
active: [14] 0.00168

Microbacterium 1 (Microbacterium arborescens)
inactive: [1] 0.965 | [2] 1.05 | [3] 0.934 | [4] 0.918 | [5] 0.98 | [6] 0.988 | [7] 1.02 | [8] 1.03 | [9] 0.968 | [10] 1.03 | [11] 1.04 | [12] 1.01 | [13] 1.05 | [15] 0.986 | [16] 0.983
active: [14] 0.0384

Sphingomonas 2 (Sphingomonas sp.)
inactive: [1] 0.991 | [2] 1.2 | [3] 1.09 | [4] 1.07 | [5] 1.13 | [6] 0.821 | [7] 0.956 | [8] 1.14 | [9] 1.08 | [10] 1.14 | [12] 1.02 | [13] 1.09 | [15] 0.975 | [16] 1.02
active: [11] 0.555 | [14] 0.0196

Pseudomonas 5 (Pseudomonas baetica)
inactive: [1] 0.962 | [2] 1.03 | [3] 1.08 | [4] 0.989 | [5] 1 | [6] 1.01 | [7] 0.994 | [8] 1.04 | [9] 1.02 | [10] 1.05 | [11] 0.995 | [12] 1.05 | [13] 1.05 | [15] 1.03 | [16] 0.951
active: [14] 0.501

Community 10
active: [14] 0.51
inactive: [1] 0.783 | [2] 0.872 | [3] 0.795 | [4] 0.665 | [5] 0.99 | [6] 0.777 | [7] 1.02 | [8] 0.965 | [9] 0.84 | [10] 0.714 | [11] 0.742 | [12] 1.03 | [13] 0.996 | [15] 1.11 | [16] 1.16

Neobacillus 1 (Neobacillus soli)
active: [14] 0.507
inactive: [1] 0.996 | [2] 0.98 | [3] 0.978 | [4] 0.974 | [5] 0.944 | [6] 1.04 | [7] 1.01 | [8] 1.07 | [9] 0.946 | [10] 0.942 | [11] 0.848 | [12] 1.02 | [13] 1 | [15] 1.06 | [16] 0.976

Aeromonas 2 (Aeromonas sobria)
active: [14] 0.00514
inactive: [1] 0.874 | [2] 0.948 | [3] 0.962 | [4] 0.971 | [5] 0.986 | [6] 0.986 | [7] 0.999 | [8] 1.01 | [9] 0.993 | [10] 1.03 | [11] 0.936 | [12] 0.987 | [13] 0.974 | [15] 0.907 | [16] 0.973

Aeromonas 1 (Aeromonas sp. AE235)
active: [14] 0.000683
inactive: [1] 0.944 | [2] 0.96 | [3] 0.999 | [4] 0.966 | [5] 0.969 | [6] 0.979 | [7] 0.944 | [8] 1.04 | [9] 0.959 | [10] 1.02 | [11] 0.985 | [12] 1.03 | [13] 0.991 | [15] 0.955 | [16] 0.952

Community 9
inactive: [1] 0.764 | [2] 0.985 | [3] 1.02 | [4] 0.846 | [5] 1.02 | [6] 0.906 | [7] 1 | [8] 1.1 | [9] 0.905 | [10] 0.906 | [11] 0.839 | [12] 1.05 | [13] 1.03 | [15] 1.03 | [16] 0.911
active: [14] 0.306

Pseudomonas 2 (Pseudomonas vancouverensis)
inactive: [1] 0.914 | [2] 1 | [3] 0.989 | [4] 1.01 | [5] 0.969 | [6] 0.974 | [7] 0.987 | [8] 1.02 | [9] 0.996 | [10] 1.11 | [11] 0.967 | [12] 1.01 | [13] 0.98 | [15] 0.947 | [16] 0.959
active: [14] 0.0738

Aeromonas 3 (Aeromonas popoffii)
active: [14] 0.00174
inactive: [1] 0.933 | [2] 0.992 | [3] 0.988 | [4] 0.988 | [5] 1 | [6] 1.04 | [7] 1.02 | [8] 1.03 | [9] 1.03 | [10] 1.01 | [11] 0.999 | [12] 1.04 | [13] 1.04 | [15] 1.11 | [16] 1.04

Arthrobacter 3 (Arthrobacter sp.)
active: [1] 0.33 | [14] 0.0157
inactive: [2] 0.933 | [3] 1.01 | [4] 1.02 | [5] 0.981 | [6] 1.02 | [7] 1.02 | [8] 1.04 | [9] 0.922 | [10] 1 | [11] 0.725 | [12] 0.968 | [13] 0.978 | [15] 0.821 | [16] 0.921
